Rows were chosen to be rich in hits. Some 6.6% of all compounds tested hit in one or more screens of this group.
TSG101-PTAP inh: blocks PTAP/TSG101 interaction to inhibit HIV-1 budding. Fluorescence polarization, FITC-PTAP peptide / Tsg101 binding. Potency, µM (highest dose often 115 µM), without a hit: at the top dose activity change, negative = inhibition, hits mostly inhibitors. 340,000 tested, under 10 active. AID 493005; active = well fitted inhibition curve with a large enough effect in the main read-out, with a control signal flat, not every such curve was filed as active; inconclusive = small, poorly fitted or top-dose-only effect, or effect the other way, or a change in a side signal; inactive = no such curve, though single readings can be large or run the other way; note: % of control where 0% means no effect
Target sequence (Q99816 whole entry, looked up): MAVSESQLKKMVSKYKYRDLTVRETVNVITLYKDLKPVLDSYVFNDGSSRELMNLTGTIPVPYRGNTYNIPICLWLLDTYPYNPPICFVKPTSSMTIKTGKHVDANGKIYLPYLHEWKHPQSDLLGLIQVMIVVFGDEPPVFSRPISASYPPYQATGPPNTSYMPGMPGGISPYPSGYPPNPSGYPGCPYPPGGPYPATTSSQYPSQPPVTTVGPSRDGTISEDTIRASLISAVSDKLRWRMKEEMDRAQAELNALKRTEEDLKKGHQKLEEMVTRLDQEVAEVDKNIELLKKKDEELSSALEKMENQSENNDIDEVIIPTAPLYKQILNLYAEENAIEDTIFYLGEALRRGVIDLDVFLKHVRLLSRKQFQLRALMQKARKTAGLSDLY
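Compounds were pin-transferred onto Tsg101 binding domain (10 uM final) in HEPES pH 7.5 buffer, then FITC-PTAP peptide was added at 50 nM final. After 20 min at RT, polarization reported peptide displacement across a qHTS concentration series.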
KB-3-1 tox: kills parental KB-3-1 adenocarcinoma cells. KB-3-1 viability, CellTiter-Glo ATP luminescence, 72 h. Potency, µM (top dose mostly 46.1 µM), most hits filed as cytotoxic. actives 1.4% (n = 400,000); note: % is set by controls: 0 for no effect and ±100 for the full control effect; nearly all actives have a fitted effect of over 60% in size
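Using CellTiter-Glo luminescence, growth of non-resistant KB-3-1 adenocarcinoma cells is assessed 72 h after pin-tool compound addition at 37 °C. Normalized responses across the concentration series yield fitted curves.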
MCF10A rerep: inducers of DNA re-replication in MCF 10A breast cells. MCF 10A DNA re-replication, Hoechst nuclear intensity, 48 h. Potency, µM (top dose mostly 46.1 µM), for the others: at the top dose activity, positive = re-replication, most hits filed as activators. actives 2.9% (n = 350,000). AID 624296; note: % of control where 0% means no effect; nearly all actives have a fitted effect of over 50% in size
RGS4 inhibitor: human RGS4 inhibition; P49798; Transcreener GDP fluorescence polarization, RGS4-accelerated GTP hydrolysis; Potency, µM (series often up to 114 µM), without a hit: top-dose activity change, negative = inhibition, usual class: inhibitors; actives 0.039% (n = 390,000); note: % is set by controls: 0 for no effect and ±100 for the full control effect; nearly all actives have a fitted effect of over 75% in size
Target sequence (P49798 whole entry, looked up): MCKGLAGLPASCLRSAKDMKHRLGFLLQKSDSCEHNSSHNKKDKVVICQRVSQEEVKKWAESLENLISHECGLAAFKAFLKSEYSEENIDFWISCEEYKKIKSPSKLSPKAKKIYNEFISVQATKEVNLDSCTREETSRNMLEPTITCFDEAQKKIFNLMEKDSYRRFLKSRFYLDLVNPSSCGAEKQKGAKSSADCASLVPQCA
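MLSMR compounds (23 nl, pin-transferred) preincubated 10 min at room temperature with a 500nM (2x) first reagent, then RGS4 at 900nM (2x) plus Transcreener GDP mix added; fluorescence polarization (620/688 nm) read before and after 90 min at 30 °C.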
KB-V1 cytotox: kills drug-selected multidrug resistant KB-V1 cells; Potency, µM (top dose mostly 46.1 µM), actives largely listed as cytotoxic; AID 1347076; KB-V1 MDR cells viability, CellTiter-Glo, 72 h; actives 3.4% (n = 400,000); note: % is set by controls: 0 for no effect and ±100 for the full control effect; nearly all actives have a fitted effect of over 60% in size
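qHTS viability screen in drug-selected KB-V1 MDR cells: 72 h compound treatment at 37 degrees C, ATP luminescence end point.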
SW480 rerep: inducers of DNA re-replication in SW480 colon cancer cells. SW480 DNA re-replication, Hoechst DNA content imaging, 48 h. actives 1.8% (n = 340,000). Potency, µM (doses to about 46.1 µM), without a hit: at the highest dose re-replication activation, usual class: activators. AID 624297; note: % of control where 0% means no effect; nearly all actives have a fitted effect of over 55% in size
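Image-based DNA-content assay: after two days of treatment, nuclei were labelled with the DNA dye Hoechst and imaged, and hits were compounds raising the count of nuclei showing high fluorescence intensity.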
* marks the source's active call; other numbers are inactive results; i = inactive; ? = inconclusive; / = not tested or not shown; [ ] = another dose, or the depositor's remark. Unless noted, calls come from the whole dose curve; as a rule, active = well fitted curve in the direction sought with a large enough effect; inconclusive = small, poorly fitted or top-dose-only effect, or another doubt; inactive = no such curve, though single readings can be large; an effect the other way counts as inactive or inconclusive. Potency is the fitted concentration of half-maximal effect.

SMILES	TSG101-PTAP inh	KB-3-1 tox	MCF10A rerep	RGS4 inhibitor	KB-V1 cytotox	SW480 rerep
c1ccc(-c2nc(N3CCNCC3)nc3ccccc23)cc1	-1%	i	0.71µM*	30%	?	23µM*
CCc1ccc(CN2CCC(n3nccc3NC(=O)c3ccccc3Cl)CC2)cc1	0%	i	?	4%	18µM*	2%
O=C(Cc1ccccc1[N+](=O)[O-])N1CCN(c2ccc(F)cc2)CC1	-1%	i	9%	24%	?	12µM*
COc1nc(Nc2ccc(OC)c(Cl)c2)nc(OC)n1	-3%	?	2%	15%	18µM*	-5%
Cc1cc(C)c(NC(=O)/C=C\C(=O)O)c([N+](=O)[O-])c1	1%	i	15%	-32%	i	0.16µM*
CC(N=Cc1cccc(O)c1O)c1ccccc1 (stereo not given)	-2%	i	?	?	i	8.2µM*
CCCc1c(C(=O)Nc2ccc(F)cc2F)cnn1-c1ccccc1	0%	i	2%	-7%	?	-2%
Cc1nc(-c2ccc(Cl)cc2)sc1CCNC(=O)C(=O)Nc1ccc2c(c1)OCO2	/	i	/	-9%	i	/
COc1cc(/C=N/Nc2ncc(C(F)(F)F)cc2Cl)cc(OC)c1O	-2%	?	-4%	-13%	21µM*	-3%
COc1cc(/C=C/C(=O)OCC(=O)NCCc2ccc(S(N)(=O)=O)cc2)ccc1OCC#N	-5%	i	?	-39%	i	2.6µM*
Cc1ccc(OCCN2CCN(c3nc(NCc4ccco4)c4ccccc4n3)CC2)cc1	1%	?	15µM*	-49%	16µM*	?
COc1ccc(CCNC(=O)CCc2cn(Cc3ccc(C)cc3)c3ccccc23)c(OC)c1OC	/	/	/	29%	/	/
C/C(=C\c1ccccc1)CN1CCN(C)CC1	-5%	i	2%	-16%	i	-5%
Cc1ccccc1NC(=O)CSc1nc(-c2ccccc2)cn1-c1ccccc1F	/	i	/	-49%	i	/
O=C(Cc1cccc2ccccc12)NN1C(=O)/C(=C\c2cccnc2)SC1=S	-7%	i	-18%	3%	i	3%
Nc1c(C(=O)NCc2cccs2)nnn1CC(=O)Nc1cccc(F)c1	/	i	/	-16%	i	/
S=C1NC(c2cccs2)=CC(c2ccc(Br)cc2)N1 (stereo not given)	-3%	i	?	?	?	21µM*
CCOC(=O)C1=C(c2ccccc2)NC(SCC(=O)Nc2cccc(C)c2)=C(C#N)C1c1ccco1 (stereo not given)	0%	i	?	-1%	15µM*	18µM*
N#Cc1c2c(c(Nc3ccccc3)n3c1nc1ccccc13)CCC2	-1%	?	16µM*	?	i	3%[9.22 µM]
COc1ccc(C(NC(C)=O)c2ccc3cccnc3c2O)cc1OC (stereo not given)	/	?	/	/	i	/
CCOc1ccc(Nc2nc3ccccc3n3c(CC)nnc23)cc1	/	i	/	-7%	?	/
Cc1ccc(C(NC(=O)N2CCCCC2)=C(Cl)Cl)cc1F	-1%	i	16µM*	?	i	6.5µM*
COc1cccc(/C=N/NC(=O)c2cnccn2)c1O	-2%	i	5%	4%[11.4 µM]	i	5.2µM*
CC1=C(c2ccc(C(C)C)cc2)S(=O)(=O)NC1=NCCCN1CCN(c2ccccc2F)CC1	/	/	/	5%	/	/
COC(=O)c1cccc(NC(=O)CSc2nc3cccnc3n2C)c1	-7%	i	23%	2%	18µM*	0%
SMILES	TSG101-PTAP inh	KB-3-1 tox	MCF10A rerep	RGS4 inhibitor	KB-V1 cytotox	SW480 rerep
COc1ccc(CNC(=O)Cn2c(=O)nc(-c3ccccc3F)c3cc(Cl)ccc32)cc1	/	/	/	7%	/	/
COc1cccc(C2=NC(C)(C)NC(c3ccccc3O)C2)c1 (stereo not given)	3%	i	?	-52%	i	11%
CCC(C)NC(=O)CCC(=O)Nc1ccc2nc(N3CC(C)CC(C)C3)cc(C)c2c1 (stereo not given)	1%	i	21µM*	-17%	i	?
Cc1sc2nc(SCC(=O)NCCO)n(C)c(=O)c2c1C	-7%	i	0%	-4%	?	2%
COC(=O)c1c(N)n(-c2ccc(NC(C)=O)cc2)c2nc3ccccc3nc12	-3%	i	0%	-33%	i	-5%
C=CCNC(=O)CSc1nc2cc(C(=O)OCC)ccc2n1CC	-5%	i	2%	5%	i	2%
COC(=O)c1ccc2nc(-c3ccc(Cl)cc3)c(Cc3ccsc3)n2c1	/	?	/	/	21µM*	/
O=S(=O)(CCOc1ccccc1)c1nc2ccccc2[nH]1	-5%	?	5.8µM*	-10%	i	24%
Cc1nnc(N2CCN(c3cccc(C(F)(F)F)c3)CC2)c2c1nnn2Cc1ccccc1	/	i	/	13%	?	/
N#Cc1cc2c(=O)n3ccccc3nc2n(-c2ccccc2Cl)c1=O	-10%	?	4.1µM*	2%	i	4.6µM*
CCCC(=O)NC(c1ccc(Cl)cc1)c1ccc2cccnc2c1O (stereo not given)	0%	?	?	-13%	?	2.9µM*
COc1ccc(-c2ccnc3nc(N4CCN(c5ccccc5)CC4)nn23)cc1	-3%	?	?	-24%	21µM*	-7%
COc1ccc(C=CC(=O)C=CC=Cc2ccccc2)cc1	0%	?	?	-17%	i	21µM*
CC(C)CSC1=NSC2=NC(=O)/C(=C\c3ccccc3)C(=N)N12	1%	i	15µM*	-8%	i	25%
CC(C)N(Cc1ccccc1)C(=O)C1CCCN(c2ncnc3onc(-c4ccc(F)cc4)c23)C1 (stereo not given)	/	i	/	-2%	?	/
CN(C)c1ccc(/C=C\C=C/c2ccnc3ccccc23)cc1	/	0.92µM*	/	/	i	/

Source: PubChem
